This is an account of results in PubChem BioAssay (NCATS).

Structures are written as SMILES. “And” between values parts separate entries of the source, which are not always exact repeats. Identical values can stand only once. Results filed as inconclusive are left out. A structure can be active in one record and inactive in another. The source made the active and inactive calls. Calls follow the shape of the dose curve; as a rule, active = well fitted curve in the direction sought with a large enough effect; inconclusive = small, poorly fitted or top-dose-only effect, or another doubt; inactive = no such curve, though single readings can be large; an effect the other way counts as inactive or inconclusive.

Assay [1] addresses ATP-dependent 6-phosphofructokinase (Trypanosoma brucei brucei) (UniProt O15648). Nature of the assay: qHTS Validation Assay to Find Inhibitors of T. brucei phosphofructokinase (AID 485368). Also: potency is read from the fitted curve at half-maximal effect. In a few lines:
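Enzyme reaction in triethanolamine buffer pH 8.0 with 5 mM MgCl2, 0.01% Tween20 and 0.1% BSA; PFK 1.25 nM, F6P 0.5 mM, ATP 0.1 mM, 45 min RT. ADP quantified by ADP-Glo.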
Background: qHTS replaces the single test concentration by a dilution series.

A short description of assay [2]: Quantitative high throughput screen for delayed death inhibitors of the malarial parasite plastid, 96 hour incubation (AID 488745). Also: nearly all actives have a fitted effect of over 70% in size. Also: potency is read from the fitted curve at half-maximal effect. In a few lines:
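P. falciparum carrying an integrated firefly luciferase reporter, grown in erythrocytes (2% hematocrit, 0.1% parasitemia final) in RPMI 1640/0.5% Albumax, was exposed to compound for 96 h (two generations) at 37 C, 5% CO2. Luminescence decrease indicated growth inhibition.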

Assay [3] is described as follows: Quantitative high throughput screen for delayed death inhibitors of the malarial parasite plastid, 48 hour incubation (AID 488752). Also: nearly all actives have a fitted effect of over 65% in size. Also: potency is read from the fitted curve at half-maximal effect. In a few lines: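 Erythrocytes infected with P. falciparum carrying an integrated firefly luciferase reporter (2% hematocrit, 0.1% parasitemia final) were exposed to compounds in RPMI 1640/0.5% Albumax for 48 h at 37 C, 5% CO2. Growth inhibition was scored as reduced luminescence.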

The target in assay [4] is Thioredoxin reductase 1, cytoplasmic (Rattus norvegicus) (UniProt O89049). Kind of assay: qHTS Assay for Substrates of Mammalian Selenoprotein Thioredoxin Reductase 1 (TrxR1) (AID 488772).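 Also: NADPH fluorescence in the first read after selenite addition and not the 8 min delta; series mostly up to about 57 µM; a drop in NADPH fluorescence below the no-compound background marks a TrxR1 substrate.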 In a few lines:
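Quantitative HTS in Tris-HCl buffer at pH 7.5 with EDTA and Tween-20, using rat TrxR1, 400 uM NADPH and 400 uM selenite (final). A fall in initial NADPH fluorescence relative to background marked substrate behaviour.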

Assay [5] addresses Flap endonuclease 1 (Homo sapiens) (UniProt P39748). Nature of the assay: qHTS Validation Assay for the Inhibitors of Human Flap endonuclease 1 (FEN1) (AID 488816). Also: potency is read from the fitted curve at half-maximal effect. The method, boiled down:
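Readings taken at 0 and 15 min after starting the reaction with 50 nM (final) substrate supplied the signal. Compounds had first sat with 10 nM FEN1 reagent for 15 min at room temperature. Values come from Hill-equation concentration-response fits.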

In assay [6] the target is M-phase phosphoprotein 8 (Homo sapiens) (UniProt Q99549). Nature of the assay: qHTS Validation Assay for Inhibitors for MPP8 Chromodomain Interactions with Methylated Histone Tails (AID 488949). Also: nearly all actives have a fitted effect of over 55% in size. Also: potency is read from the fitted curve at half-maximal effect. The method, boiled down: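 MPP8 (50 nM) was pre-bound to 50 nM biotinylated H3(1-18)K9me3 peptide in PBS pH 7.4 with 0.01% Tween-20. Compounds were then added for 30 min at room temperature, and complex disruption was read by AlphaScreen with streptavidin donor and nickel-chelate acceptor beads.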

The target in assay [7] is Chromobox protein homolog 1 (Homo sapiens) (UniProt P83916). Kind of assay: qHTS Validation Assay for Inhibitors of HP1-beta Chromodomain Interactions with Methylated Histone Tails (AID 488953). Also: nearly all actives have a fitted effect of over 50% in size. Also: potency is read from the fitted curve at half-maximal effect. In a few lines:
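HP1-beta (50 nM) was preincubated 30 min at room temperature with biotinylated H3(1-18)K9me3 peptide (50 nM) in PBS pH 7.4, 0.01% Tween-20, then with compounds 30 min. AlphaScreen signal was read after streptavidin donor/nickel chelate acceptor beads (10 ug/mL final).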

Assay [8] addresses Methanococcus maripaludis chaperonin (MmCpn) (UniProt Q6LX38). Nature of the assay: High-Throughput Screening for Modulators of Cytosolic Chaperonin Activity: MmCpn Primary Screen (AID 488978).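 Also: 50 nM MmCpn enzyme hydrolysing 30 µM ATP at 37 °C.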 In a few lines:
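MmCpn at 50 nM final was preincubated 5 min at RT with compound. ATP was then added at 30 uM final for 10 min at 37 C. ADP formed was detected by Transcreener HTRF (665/590 nm).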

Assay [9] has as its target Transient receptor potential cation channel subfamily V member 1 (Homo sapiens) (UniProt Q8NER1). Kind of assay: HTS Assay for Compounds that Act as Enhancers of the Vanilloid Receptor 1 (AID 488979). The method, boiled down: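 Calcium influx kinetics via Fluo-8 (480/520 nm) in TRPV1-expressing cells, 2000/well cultured overnight at 35.5C. Compound-alone read 3 min (agonist phase), followed by EC20 capsaicin challenge for 2 min (enhancer phase).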

For assay [10], the target named is Thioredoxin reductase 1, cytoplasmic (Rattus norvegicus) (UniProt O89049). Nature of the assay: qHTS Assay for Inhibitors of Mammalian Selenoprotein Thioredoxin Reductase 1 (TrxR1) (AID 488773).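 Also: drop in NADPH fluorescence over an 8 min run after selenite addition; series mostly up to about 57 µM; nearly all actives have a fitted effect of over 40% in size.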 To be noted: Potency: inhibition. In a few lines: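 Steps: enzyme (90 nM) plus NADPH (400 uM final), 5 min at ~22 deg C; compound added, 15 min; selenite (400 uM final) added; fluorescence followed for 8 min. Concentration-response curves derived from the normalized delta values.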
Thioredoxin reductase 1, cytoplasmic (Rattus norvegicus), sequence (O89049 whole entry, looked up): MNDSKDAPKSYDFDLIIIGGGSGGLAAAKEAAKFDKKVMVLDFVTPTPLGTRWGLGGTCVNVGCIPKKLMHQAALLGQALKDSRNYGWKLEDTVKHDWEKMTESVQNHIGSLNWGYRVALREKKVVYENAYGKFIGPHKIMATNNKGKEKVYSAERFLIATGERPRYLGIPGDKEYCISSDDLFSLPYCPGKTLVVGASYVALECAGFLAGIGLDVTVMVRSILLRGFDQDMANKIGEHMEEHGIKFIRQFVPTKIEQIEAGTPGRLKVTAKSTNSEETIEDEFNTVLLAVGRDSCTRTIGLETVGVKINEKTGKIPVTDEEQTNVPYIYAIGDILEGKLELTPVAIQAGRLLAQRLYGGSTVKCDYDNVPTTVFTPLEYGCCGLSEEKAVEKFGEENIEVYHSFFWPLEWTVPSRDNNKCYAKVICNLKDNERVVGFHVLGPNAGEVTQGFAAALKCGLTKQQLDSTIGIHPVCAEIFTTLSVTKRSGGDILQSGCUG

M-phase phosphoprotein 8 (Homo sapiens), sequence (Q99549 whole entry, looked up): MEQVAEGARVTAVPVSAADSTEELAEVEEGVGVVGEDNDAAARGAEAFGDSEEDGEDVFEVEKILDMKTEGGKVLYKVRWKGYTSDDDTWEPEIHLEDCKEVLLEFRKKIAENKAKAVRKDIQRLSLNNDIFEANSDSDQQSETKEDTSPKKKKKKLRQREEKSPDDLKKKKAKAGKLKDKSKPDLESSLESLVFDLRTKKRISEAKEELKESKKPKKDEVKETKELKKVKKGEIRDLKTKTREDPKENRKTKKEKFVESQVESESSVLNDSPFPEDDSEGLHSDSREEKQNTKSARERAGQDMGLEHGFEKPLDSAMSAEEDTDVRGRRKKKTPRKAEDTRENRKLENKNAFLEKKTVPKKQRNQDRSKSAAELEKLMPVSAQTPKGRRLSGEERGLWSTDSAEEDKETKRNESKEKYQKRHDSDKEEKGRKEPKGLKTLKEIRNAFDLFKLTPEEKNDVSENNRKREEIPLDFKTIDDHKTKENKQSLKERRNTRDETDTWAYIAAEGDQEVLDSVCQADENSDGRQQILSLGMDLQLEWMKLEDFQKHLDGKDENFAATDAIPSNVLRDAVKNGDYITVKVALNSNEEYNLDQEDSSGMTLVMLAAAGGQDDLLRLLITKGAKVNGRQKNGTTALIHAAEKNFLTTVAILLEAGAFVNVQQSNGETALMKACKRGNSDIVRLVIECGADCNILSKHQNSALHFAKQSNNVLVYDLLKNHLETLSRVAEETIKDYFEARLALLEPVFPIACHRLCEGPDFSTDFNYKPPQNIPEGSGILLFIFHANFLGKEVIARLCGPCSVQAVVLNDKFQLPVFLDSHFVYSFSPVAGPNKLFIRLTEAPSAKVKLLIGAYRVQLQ
Methanococcus maripaludis chaperonin (MmCpn), sequence (Q6LX38 1-543): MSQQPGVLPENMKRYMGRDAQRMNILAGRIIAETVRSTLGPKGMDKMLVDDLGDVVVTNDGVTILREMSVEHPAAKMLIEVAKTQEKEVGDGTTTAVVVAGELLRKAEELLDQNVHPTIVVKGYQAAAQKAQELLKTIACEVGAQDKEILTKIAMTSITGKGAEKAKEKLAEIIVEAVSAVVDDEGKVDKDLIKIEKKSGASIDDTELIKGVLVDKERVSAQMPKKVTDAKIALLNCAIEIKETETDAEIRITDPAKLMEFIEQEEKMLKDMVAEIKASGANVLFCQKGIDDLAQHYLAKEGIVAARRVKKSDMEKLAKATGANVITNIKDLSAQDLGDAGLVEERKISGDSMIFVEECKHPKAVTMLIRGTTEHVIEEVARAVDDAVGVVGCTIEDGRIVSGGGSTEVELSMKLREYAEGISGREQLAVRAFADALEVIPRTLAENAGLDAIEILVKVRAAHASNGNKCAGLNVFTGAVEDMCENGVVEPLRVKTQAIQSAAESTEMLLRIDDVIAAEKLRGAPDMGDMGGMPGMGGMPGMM
Chromobox protein homolog 1 (Homo sapiens), sequence (P83916 whole entry, looked up): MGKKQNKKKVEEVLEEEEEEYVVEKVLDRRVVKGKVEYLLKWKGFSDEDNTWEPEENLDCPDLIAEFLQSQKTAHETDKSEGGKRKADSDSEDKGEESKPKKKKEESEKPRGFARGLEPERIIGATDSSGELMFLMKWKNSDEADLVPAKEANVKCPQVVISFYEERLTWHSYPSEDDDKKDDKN
Flap endonuclease 1 (Homo sapiens), sequence (P39748 whole entry, looked up): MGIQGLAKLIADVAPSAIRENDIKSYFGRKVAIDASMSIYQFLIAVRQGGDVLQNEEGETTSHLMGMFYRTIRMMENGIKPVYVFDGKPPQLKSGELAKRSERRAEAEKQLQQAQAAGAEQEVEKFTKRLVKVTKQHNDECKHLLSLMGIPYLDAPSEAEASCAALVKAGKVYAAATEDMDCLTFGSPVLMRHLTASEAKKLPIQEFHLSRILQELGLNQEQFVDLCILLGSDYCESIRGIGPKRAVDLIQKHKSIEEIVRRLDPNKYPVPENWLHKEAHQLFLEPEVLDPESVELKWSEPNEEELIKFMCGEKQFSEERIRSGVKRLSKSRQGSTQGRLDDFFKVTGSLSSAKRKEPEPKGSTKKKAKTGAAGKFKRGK
Transient receptor potential cation channel subfamily V member 1 (Homo sapiens), sequence (Q8NER1 whole entry, looked up): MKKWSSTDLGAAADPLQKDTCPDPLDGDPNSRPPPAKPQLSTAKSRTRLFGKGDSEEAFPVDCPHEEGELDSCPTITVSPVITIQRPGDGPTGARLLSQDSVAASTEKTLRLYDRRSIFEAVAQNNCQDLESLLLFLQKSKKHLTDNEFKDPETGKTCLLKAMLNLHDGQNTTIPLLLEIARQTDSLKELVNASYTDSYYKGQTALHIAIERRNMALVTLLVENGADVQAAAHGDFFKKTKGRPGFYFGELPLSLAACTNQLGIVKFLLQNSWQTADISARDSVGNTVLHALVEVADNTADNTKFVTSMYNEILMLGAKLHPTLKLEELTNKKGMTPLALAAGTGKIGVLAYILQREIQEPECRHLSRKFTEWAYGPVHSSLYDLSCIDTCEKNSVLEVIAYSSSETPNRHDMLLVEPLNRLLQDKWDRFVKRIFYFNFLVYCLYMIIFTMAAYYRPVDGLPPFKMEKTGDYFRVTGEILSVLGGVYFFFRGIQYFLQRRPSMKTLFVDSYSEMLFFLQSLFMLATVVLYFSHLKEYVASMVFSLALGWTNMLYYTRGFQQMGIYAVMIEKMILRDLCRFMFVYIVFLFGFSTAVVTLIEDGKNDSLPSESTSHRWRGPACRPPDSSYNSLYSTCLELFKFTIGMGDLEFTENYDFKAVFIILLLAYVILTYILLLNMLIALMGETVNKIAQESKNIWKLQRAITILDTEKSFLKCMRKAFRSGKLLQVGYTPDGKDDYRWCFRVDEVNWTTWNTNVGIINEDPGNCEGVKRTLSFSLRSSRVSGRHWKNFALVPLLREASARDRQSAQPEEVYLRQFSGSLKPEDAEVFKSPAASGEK
ATP-dependent 6-phosphofructokinase (Trypanosoma brucei brucei), sequence (O15648 whole entry, looked up): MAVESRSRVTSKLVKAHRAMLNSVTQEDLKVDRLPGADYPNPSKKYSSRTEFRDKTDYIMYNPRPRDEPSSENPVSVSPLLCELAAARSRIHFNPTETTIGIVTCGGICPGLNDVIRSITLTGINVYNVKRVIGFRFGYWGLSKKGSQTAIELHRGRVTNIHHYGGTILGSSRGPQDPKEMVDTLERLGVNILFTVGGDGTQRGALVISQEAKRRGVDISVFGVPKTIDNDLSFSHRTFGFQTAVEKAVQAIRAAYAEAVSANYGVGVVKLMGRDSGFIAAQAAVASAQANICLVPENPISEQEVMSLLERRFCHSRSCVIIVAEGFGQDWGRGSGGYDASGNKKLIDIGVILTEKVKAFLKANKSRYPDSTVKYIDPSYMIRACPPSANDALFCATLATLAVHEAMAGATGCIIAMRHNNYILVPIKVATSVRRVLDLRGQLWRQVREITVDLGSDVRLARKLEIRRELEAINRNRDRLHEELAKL

With `O=C(O)/C=C/C(O)c1ccc(Cl)cc1` (stereo unspecified), the Potency entry in assay [1], in assay [2], in assay [3], in [4], in assay [5] and in assay [6] was “inactive” in each case. Further, in assay [7], the Potency entry is “inactive”. Further, the compound was called inactive in assay [8] and in [9].
With `Cn1cc(C2=C(c3ccc(Cl)cc3Cl)C(=O)NC2=O)c2ccccc21`, the Potency result in assay [1], in assay [2], in [3], in assay [4], in assay [10] and in assay [5] was “inactive” in each case. Also, the Potency entry in assay [6] and in assay [7] was “inactive” throughout. In assay [8], the compound was classed as inactive.
With `CN(C)c1nc2c(Br)c(Br)c(Br)c(Br)c2[nH]1`, the Potency result in assay [1], in assay [3], in [4], in assay [5], in [6] and in assay [7] was “inactive” in each case. The compound was called inactive in assay [8] and in assay [9].
With `N=C(N)SCCc1ccc(CCSC(=N)N)cc1`, the Potency result in [1], in assay [2], in assay [3], in assay [4], in assay [10] and in [5] was “inactive” throughout. The Potency entry in assay [6] and in assay [7] was “inactive” throughout. The result in assay [8] and in assay [9] was inactive.
As to `COc1cccc(C(=O)NCCN2CCN(c3ccc(Cl)cc3)CC2)c1`, the Potency entry in [1], in assay [2], in [4], in assay [10], in assay [5] and in assay [7] was “inactive” throughout. In addition, the result in [8] and in assay [9] was inactive.
Take `O=C(Nc1cccc(C(=O)Nc2ccc(S(=O)(=O)O)c3cc(S(=O)(=O)O)cc(S(=O)(=O)O)c23)c1)Nc1cccc(C(=O)Nc2ccc(S(=O)(=O)O)c3cc(S(=O)(=O)O)cc(S(=O)(=O)O)c23)c1`: the Potency is 0.0379 µM (active) in assay [1]; 1.89 µM (active) in assay [5]; 31.6 µM (active) and 9.47 µM (active) in assay [6]; 20 µM (active) in assay [7]. Also, the Potency result in assay [2], in [3] and in assay [4] was “inactive” throughout. Besides, the call in [8] and in assay [9] was inactive.
Consider `CC(C)(C=O)Cc1cc(C(C)(C)C)c(O)c(C(C)(C)C)c1`, for which the Potency result in assay [1], in assay [2], in assay [3], in [4], in assay [10] and in [5] was “inactive” in each case. For the same compound, the Potency entry in assay [7] was “inactive”. The compound was called inactive in assay [8] and in assay [9].
For the compound `CN=c1nc(-c2ccccc2)n(-c2ccccc2)s1`, the Potency in assay [1] was 10.7 µM (active); in assay [6], 4.47 µM (active); in [7], 12.6 µM (active). Moreover, the Potency result in assay [2], in assay [4] and in assay [5] was “inactive” in each case. In addition, the compound was classed as inactive in assay [8] and in [9].
Take `N#C/C(=C\c1ccc(O)c(O)c1)C(=O)c1ccc(O)c(O)c1`: the Potency in assay [1] is 0.675 µM (active); in assay [5], 0.752 µM (active); in [6] it was 1.41 µM (active) and 2.99 µM (active). The Potency result in [3] and in assay [4] was “inactive” each time. In addition, the outcome in assay [8] and in [9] was inactive.
Consider `Cn1c(=O)c2[nH]c(-c3ccccc3)nc2n(C)c1=O`, for which the Potency result in assay [1], in assay [2], in assay [3], in assay [4], in [10] and in [6] was “inactive” in each case. For the same compound, in [7], the Potency result was “inactive”. For the same compound, the compound was called inactive in assay [8] and in assay [9].
Consider `CC1CN(S(=O)(=O)c2cccc3cnccc23)CCN1` (stereo unspecified), for which the Potency result in [1], in [2], in assay [3], in assay [10], in [5] and in assay [6] was “inactive” each time. Also, the outcome in assay [8] and in assay [9] was inactive.
`CCCCCCCCCCCCCCCCCC(=O)NCC(COP(=O)([O-])OCC[N+](C)(C)C)OCC` (stereo unspecified): the Potency result in [1], in assay [2], in assay [3], in [4], in assay [10] and in [5] was “inactive” each time. In assay [6], the Potency entry was “inactive”. Further, the compound was classed as inactive in assay [8] and in assay [9].
Consider `O=C(O)CNC(=O)C(CS)Cc1ccccc1` (stereo unspecified), for which the Potency entry in [1], in [2], in [3], in assay [4], in [10] and in [5] was “inactive” each time. In addition, the compound was called inactive in assay [8] and in assay [9].
As for `CN(C)C(N)=NCCC[C@H](N)C(=O)O`, the Potency result in assay [1], in [2], in [3], in assay [4], in [10] and in assay [5] was “inactive” in each case. The result in assay [8] and in [9] was inactive.
For the compound `CCCCCCCC/C=C\CCCCCCCC(=O)NCCO`, the Potency result in [1], in assay [4], in assay [5], in assay [6] and in assay [7] was “inactive” each time. For the same compound, the Potency in assay [2] is 2.94 µM (active); in [3], 2.62 µM (active). Also, the result in [8] and in [9] was inactive.
As for `O=c1[nH]c2cc([N+](=O)[O-])c([N+](=O)[O-])cc2[nH]c1=O`, the Potency entry in [1], in assay [2], in assay [4], in [10] and in assay [6] was “inactive” each time. Also, the call in assay [8] and in assay [9] was inactive.
With `CN1CCC[C@H]1c1cccnc1`, the Potency entry in assay [1], in assay [2], in [3], in assay [4], in [10] and in assay [5] was “inactive” in each case. In addition, the compound was classed as inactive in assay [8] and in assay [9].
With `CC(=O)SCC[N+](C)(C)C`, the Potency result in assay [1], in assay [2], in assay [3], in assay [4], in assay [10] and in assay [6] was “inactive” throughout. The Potency result in assay [7] is “inactive”. The outcome in assay [8] and in assay [9] was inactive.
For the compound `O=C(O)CC1CCCc2ccccc2C1O` (stereo unspecified), the Potency entry in assay [1], in [2], in [3], in [10], in [5] and in assay [6] was “inactive” in each case. Moreover, the compound was called inactive in [8] and in assay [9].
For `Cc1ccc(O)c(N=Nc2ccccc2)n1`, the Potency is 15.1 µM (active) in assay [1]; 39.8 µM (active) and inactive in assay [6]; 44.7 µM (active) in assay [7]. Also, the Potency result in assay [2], in assay [3], in [4] and in [5] was “inactive” each time. For the same compound, the outcome in [8] and in assay [9] was inactive.
On to `CCCCCCCCCCCCCCCC(=O)OC(CC(=O)O)C[N+](C)(C)C` (stereo unspecified), for which the Potency result in assay [1], in assay [2], in [3], in [4], in assay [10] and in [5] was “inactive” in each case. Moreover, the Potency result in assay [6] and in [7] was “inactive” each time. Also, the result in assay [8] was inactive.
Regarding `CN1C2CCC1CC(OC(=O)C(O)c1ccccc1)C2` (stereo unspecified), the Potency entry in [1], in [2], in assay [3], in [10], in [5] and in [7] was “inactive” throughout. Moreover, the compound was classed as inactive in [8] and in assay [9].
